Unmarked numbers belong to inactive results. How the calls were made is not given here.
target: Pantothenate synthetase (Mycobacterium tuberculosis (strain ATCC 25618 / H37Rv)) (UniProt P9WIL5); assay: Recombinant Mtb pantothenate synthetase (PanC) inhibitors, coupled enzyme, confirmatory (AID 375); details: coupled enzyme assay; at 10 µM, stronger effect = higher value;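 further: 0% = full reaction with vehicle and 100% = no enzyme background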
Sequence (P9WIL5 whole entry, looked up): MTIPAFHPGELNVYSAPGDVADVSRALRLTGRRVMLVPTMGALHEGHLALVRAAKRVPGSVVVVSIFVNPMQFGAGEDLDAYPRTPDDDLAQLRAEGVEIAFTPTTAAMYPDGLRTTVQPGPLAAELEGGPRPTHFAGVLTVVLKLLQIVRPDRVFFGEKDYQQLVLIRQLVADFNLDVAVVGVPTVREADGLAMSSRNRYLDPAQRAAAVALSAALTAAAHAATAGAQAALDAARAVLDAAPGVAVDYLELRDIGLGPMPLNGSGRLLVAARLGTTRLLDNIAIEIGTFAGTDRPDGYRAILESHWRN

Compound	inhibition [%]
CCC(=O)Nc1ccc(NC(=O)CSc2nnnn2C(C)C)cc1	0
CC1(C)C(c2cccs2)=[N+]([O-])C2(CCCCC/C2=N\O)N1O (stereo not drawn)	6
CCN(CC)CC(C)CNC(=O)CC(C(=O)N1CCc2ccccc21)n1ccnc1 (stereo not drawn)	2
CCCCn1c2c(c3ccccc31)CCc1nonc1-2	1
Cc1noc(C)c1COc1cccc(C(=O)Nc2ccc(C#N)cc2)c1	0
Cc1cc(Cl)c(S(=O)(=O)NC2CCCCC2)cc1OCC(=O)Nc1nncs1	3
O=C(c1sc2ccccc2c1Cl)N(Cc1cccs1)C1CCS(=O)(=O)C1 (stereo not drawn)	0
CCOC(=O)c1c(C)oc2c1c(C(c1ccncc1)N1CCOCC1)c(O)c1ccccc12 (stereo not drawn)	0
O=C(Nc1ccc(NC(=O)C2CC2)cn1)c1ccccc1Cl	0
CCOc1cc(C(=O)NCC2CCCO2)cc(OCC)c1OCC (stereo not drawn)	3
CCOC(=O)N1CCC(NC(=O)CCC(=O)N2CC(C)Oc3ccc(Cl)cc32)CC1 (stereo not drawn)	2
Cc1n[nH]c(C)c1N1C(=O)c2cccc3cc(Br)cc(c23)C1=O	6
COc1cc(NS(=O)(=O)N2CCCC2)cc(OC)c1OC	0
CCOC(=O)c1c(C)oc2ccc(O)c(CN3CCCCC3)c12	12
CCCCN(C)Cc1c(C)[nH]c2c(Cl)cccc2c1=O	5
CCOc1ccc(-n2c(C)nc3c(cnn3-c3ccc(Cl)cc3)c2=O)cc1	4
c1cncc(-c2nnc3n2N=C(c2cccs2)CS3)c1	6
O=C(Nc1ccc(-c2nc3ncccc3o2)cc1)c1ccc(Br)o1	15
COC(=O)[C@H](CCSC)NC(=O)Nc1cc(C)ccc1C	0
O=C(NCC(c1cccnc1)N1CCN(c2ccccc2)CC1)c1ccc2c(c1)OCO2 (stereo not drawn)	0
CC(C)C(=O)N1CCN(c2nc(-c3ccccc3)c3c(c2C#N)CCCC3)CC1	0
COc1oc(-c2ccccc2)nc1C(F)(F)F	0
CCOC(=O)c1nnn(CC(=O)Nc2cccc(F)c2)c1C(=O)OCC	3
